NPC1 promoter act = activates the NPC1 promoter; Huh7 NPC1 promoter luciferase reporter, 24 h; Potency, µM (series often up to 9.22 µM), usual class: activators; actives 2.4% (n = 320,000); AID 485313; also: nearly all actives have a fitted effect of over 60% in size
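Readout is luciferase luminescence, reflecting NPC1 promoter activation in stably transfected Huh7 cells after 24 h compound exposure at 37 °C in reduced-serum medium with 10% FBS.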
ELG1 genotox = inducers of genotoxicity in HEK293T ELG1-luciferase cells. HEK293T ELG1-luciferase reporter, luminescence, 16 h. Potency, µM (series often up to 46 µM), usual class: activators. actives 1.3% (n = 330,000). AID 504466; also: nearly all actives have a fitted effect of over 60% in size
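Cells (2,000/well) expressing the ELG1-luciferase fusion are dosed by pin tool and kept 16 hr at 37 °C, 5% CO2. Signal comes from ONE-Glo luciferase reagent after 30 min at room temperature.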
FLuc counter = inhibits or activates purified firefly luciferase, miR-21 counter-screen. P08659. purified FLuc, Km substrates, luminescence inhibition. Potency, µM (doses to about 57.5 µM), most hits filed as inhibitors. actives 6.9% (n = 360,000). AID 588342; also: nearly all actives have a fitted effect of over 55% in size
Target sequence (P08659 whole entry, looked up): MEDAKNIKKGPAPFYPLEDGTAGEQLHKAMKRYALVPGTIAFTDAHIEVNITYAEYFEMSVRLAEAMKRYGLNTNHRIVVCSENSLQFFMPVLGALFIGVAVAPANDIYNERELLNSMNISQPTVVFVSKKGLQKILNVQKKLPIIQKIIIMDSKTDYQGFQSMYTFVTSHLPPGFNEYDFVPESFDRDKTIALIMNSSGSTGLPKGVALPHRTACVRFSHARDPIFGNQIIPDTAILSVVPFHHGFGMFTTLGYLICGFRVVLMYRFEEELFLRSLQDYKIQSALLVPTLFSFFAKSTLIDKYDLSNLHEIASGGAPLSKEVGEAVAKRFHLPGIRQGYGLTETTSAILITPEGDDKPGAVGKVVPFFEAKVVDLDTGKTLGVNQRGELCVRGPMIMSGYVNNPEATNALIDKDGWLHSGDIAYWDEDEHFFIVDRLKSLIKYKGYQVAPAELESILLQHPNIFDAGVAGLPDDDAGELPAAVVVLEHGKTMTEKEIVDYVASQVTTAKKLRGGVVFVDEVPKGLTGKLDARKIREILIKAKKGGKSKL
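Biochemical qHTS of compounds, final roughly 60 µM downward over six points, against 10 nM purified firefly luciferase using Km concentrations of substrates (10 uM D-luciferin, 10 uM ATP) in Tris acetate pH 7.5 buffer; luminescence output.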
SMN2 splice up = SMN2 splice variant enhancement; HEK293 SMN2-luciferase splicing reporter, luminescence, 30-36 h; Potency, µM (titrated, usually from 46.1 µM), most hits filed as activators; actives 2.8% (n = 210,000); AID 1458; also: nearly all actives have a fitted effect of over 55% in size
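HEK293 cells carry an SMN2 […]–luciferase reporter in which exon 7 inclusion puts luciferase in frame. Cells were plated 10-12 h before compound addition, then incubated 30-36 h at 37C. ONE-Glo luminescence was read; sodium butyrate at 4.5 mM final served as control.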
Rab9 promoter act = activators of Rab9 promoter | Potency, µM (titrated, usually from 9.22 µM), most hits filed as activators | actives 2.8% (n = 320,000) | Huh7 Rab9 promoter-luciferase reporter, luminescence, 24 h; also: nearly all actives have a fitted effect of over 60% in size
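Using Huh7 cells stably transfected with Rab9 promoter–luciferase, compounds were incubated 24 h at 37 °C, 5% CO2; luciferase luminescence was read 10 min after reagent addition.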
A number is an active result; n = inactive; u = inconclusive; x = no result given; [ ] = another dose, or the depositor's remark. In the library only some 7.4% were active in any assay of this set; here they are far more common. Calls follow the shape of the dose curve; as a rule, active = well fitted curve in the direction sought with a large enough effect; inconclusive = small, poorly fitted or top-dose-only effect, or another doubt; inactive = no such curve, though single readings can be large; an effect the other way counts as inactive or inconclusive.

SMILES	NPC1 promoter act	ELG1 genotox	FLuc counter	SMN2 splice up	Rab9 promoter act
Cc1cccc(C(=O)Nc2ccccc2C(=O)OCC(=O)Nc2ccc(C#N)cc2)c1	n	u	u	15.8µM	n
Cc1cccc(NC(=S)NNC(=O)c2ccccc2Br)c1	n	n	u	13µM	3.2µM
O=c1[nH]c2ccc(Cl)cc2c(O)c1-c1ccccc1	n	n	9.5µM	n	n
Cc1ccccc1NC(=O)CCCSc1nc2ccccc2s1	n	n	u	n	n
NC(=O)c1ccccc1NC(=O)/C=C/c1cccc(Cl)c1	3.16µM	n	6.75µM	11.2µM	2.24µM
O=C1Nc2ccccc2/C1=C/c1cnc(-c2ccccc2)[nH]1	2.8µM	u	u	x	4µM
c1ccc(C(Cc2nc(-c3ccccn3)no2)c2ccccc2)cc1	u	n	u	n	u
O=C(C1COc2ccccc2O1)N1CCN(c2nc3c(F)cccc3s2)CC1 (stereo not drawn)	x	x	n	x	x
CSc1cccc(-n2cc(-c3ccc4c(c3)OCO4)[nH]c2=O)c1	n	u	21.3µM	u	u
CCCOc1ccc(C(=O)N(Cc2ccccc2Cl)C2CCS(=O)(=O)C2)cc1 (stereo not drawn)	x	x	n	n	x
O=C(CCC(=O)c1cccs1)OCc1ccc([N+](=O)[O-])cc1	n	n	n	x	u
CCCN(/C=N/c1sc2c(c1C#N)CCCCC2)CCC	n	n	19µM	n	n
COCCNc1c(-c2ccc(OC)cc2)nc2ccc(Cl)cn12	n	n	11µM	n	u
CCCCCCCOc1ccc(-c2ccc(C#N)cn2)cc1	n	n	n	n	n
CCOC(=O)c1cnc2c(ccc3ccccc32)c1N	1.58µM	8.2µM	u	x	1.12µM
CC(C)(C)OC(=O)N/N=C/c1ccc(Br)cc1	u	u	12µM	11µM	1.6µM
Cc1cccc(C(=O)Nc2cccc(NC(=O)c3ccccc3)c2)c1	n	n	16.9µM	x	n
COc1ccc(-c2nc3ccc(Cl)cn3c2Nc2ccc(C)cc2)cc1	x	x	n	n	x
COc1cnc(-c2ccccn2)[nH]c1=O	n	n	n	n	n
CN(C)c1ccc(CC(=O)c2nc3ccccc3s2)cc1	u	u	8.49µM	n	2.51µM
O=C(NCCCO)c1nc2ccccc2s1	n	n	n	n	n
COc1cc(/C=C2\OC(=O)c3c(OC)cccc32)ccc1O	u	10µM	3.4µM	n	u
CN(C)c1ccc(/C=N/Nc2cccc(C(=O)O)c2)cc1	u	u	0.076µM	x	10µM
O=C(Nc1ccccc1Cl)c1ccc2nccnc2c1	3.2µM	n	11µM	x	2.5µM
O=S(=O)(NCCc1csc2nc(-c3ccc(F)cc3)nn12)c1ccc2c(c1)OCCO2	x	x	n	x	x
SMILES	NPC1 promoter act	ELG1 genotox	FLuc counter	SMN2 splice up	Rab9 promoter act
Cc1ccc[n+](CC(=O)Nc2cccc(Cl)c2)c1	n	n	n	x	n
Cc1cc2oc(C(=O)N(Cc3ccc(N(C)C)cc3)Cc3ccco3)c(C)c2cc1Cl	x	x	n	n	x
CCOC(=O)N1CCN(C(=O)CSCc2ccc(Cl)cc2)CC1	n	n	n	n	n
Cc1ccc(C(=O)c2sc3nsc(C)c3c2N)cc1	1.1µM	0.58µM	1.7µM	10µM	2.8µM
COc1ccc(C)cc1NC(=O)c1ccc2nc(Cc3ccccc3)oc2c1	x	x	n	x	x
COc1cccc(NC(=O)CN(CCc2ccccc2)S(=O)(=O)c2ccc(Cl)cc2)c1	x	x	n	n	x
CCC(=O)n1nc(-c2ccco2)nc1SCc1ccccc1	n	u	15µM	u	n
CSc1nnc(-c2ccc(F)cc2)o1	n	n	n	n	n
CCOC(=O)CSc1nc2sc3c(c2c(=O)n1-c1ccc(OC)cc1)CC(C(C)C)OC3 (stereo not drawn)	x	x	n	n	x
Cc1cc(C)cc(NC(=O)c2ccc(S(=O)(=O)C(F)F)cc2)c1	n	n	13µM	n	n
CCN1CCN(C(c2ccccc2Cl)c2c(O)cc(C)n(CCOC)c2=O)CC1 (stereo not drawn)	x	x	n	x	x
O=C1/C(=C/c2ccc(O)cc2)COc2ccccc21	n	10µM	0.76µM	x	n
C/[N+]([O-])=C/c1c(OCc2ccccc2)ccc2ccccc12	u	u	n	x	u
CCOc1ccc(-c2nnc(SCC(=O)Nc3cccc(C#N)c3)o2)cc1	x	x	19µM	x	x
COc1cc2nc(N(C)CCCNC(=O)[C@@H]3CCCO3)nc(N)c2cc1OC	x	x	x	n	x
O=C(/C=C/Nc1cccc(O)c1)c1ccccc1	u	u	0.17µM	u	n
COC(=O)c1ccc(NC(=S)N2CCCC2)cc1	n	n	n	n	n
COC(=O)CC(NC(=O)c1ccc(C)cc1)c1ccc2c(c1)OCO2 (stereo not drawn)	n	n	n	n	n
O=C(COC(=O)c1cncc(Br)c1)Nc1ccc2c(c1)OCO2	n	n	n	n	n
Cc1nc2c(ccc3nc(NC(=O)Cc4ccccc4)sc32)s1	n	n	23.9µM	u	u
COc1cc(/C=N/n2cnc3c(sc4nc(C)cc(C)c43)c2=O)ccc1O	n	n	n	x	n
CCOC(=O)C(=O)Cc1nc2ccccc2s1	n	n	19µM	x	n
COc1cc(OC)cc(C(=O)N[C@H](C(=O)OCC(=O)c2ccc(F)cc2)C(C)C)c1	n	n	11µM	n	n
O=C(NCC(O)c1ccccc1)c1ccccc1 (stereo not drawn)	2.8µM	u	21µM	x	4µM
Fc1ccc(-c2nnc(-c3ccc(Cl)cc3)o2)cc1	2µM	6.5µM	2.7µM	u	0.79µM
SMILES	NPC1 promoter act	ELG1 genotox	FLuc counter	SMN2 splice up	Rab9 promoter act
CC(C)CC(=O)N/C(N)=N/c1nc2ccccc2o1	1.6µM	u	8.5µM	x	1.4µM
Cc1ccc(CN2CCCn3nc(C(=O)NCc4cc(C)ccc4C)cc3C2=O)cc1	x	x	n	x	x
Cc1nc2ccc(C(=O)N/N=C/c3cc([N+](=O)[O-])ccc3O)cc2[nH]1	n	n	n	n	n
O=C(NC(=S)Nc1cnc2ccccc2c1)c1ccccc1	u	u	7.57µM	11.2µM	3.55µM
O=C(CCc1ccccc1)Nc1ccc(F)cc1F	n	u	u	n	u
Cc1ccc(C(=O)Oc2ccc(-c3nccc(-c4ccccn4)n3)cc2)cc1	u	10.3µM	n	u	n
Cc1ccccc1NC(=S)NNC(=O)c1ccoc1C	u	n	n	n	u
O=C(c1cc(COc2cccc(C(F)(F)F)c2)on1)N1CCC(c2ccccc2)CC1	n	n	n	x	n
COc1ccccc1-c1nc2c(c(SCC(=O)Nc3ccccc3F)n1)Cc1c(CO)cnc(C)c1O2	x	x	n	x	x
O=C(Nc1cccc(F)c1)c1ccc2c(c1)OCCO2	u	u	4.78µM	x	3.16µM
CCc1ccc2c(c1)NC(c1cccnc1)=NC(c1ccc(C(C)(C)C)cc1)=N2	x	x	n	n	x
O=C(Cc1csc(NC(=O)Nc2cccc(Cl)c2)n1)NCc1ccccn1	n	n	2.7µM	x	u
COc1ccc(C2Nc3ccccc3C(=O)N2c2ccc(C)cc2)cc1COc1ccccn1 (stereo not drawn)	3.16µM	u	u	11.2µM	3.16µM
O/C(=C\c1nc2ccccc2nc1/C=C(\O)c1ccccc1)c1ccccc1	3.2µM	n	1.1µM	u	4.5µM

Compound activity: PubChem BioAssay, National Center for Advancing Translational Sciences (NCATS)
